High-throughput results (PubChem BioAssay)
Sampled rows, rich in hits. Any-hit rate of the full collection: about 2.5%.
Dyrk1A ADPGlo: blocks rat Dyrk1A kinase activity. inhibition, % at 12.5 µM. 310,000 compounds, 0.43% hits. Q63470. AID 504441. ADP-Glo luminescence, NFATc1 peptide; in the data active = inhibition above about 50%;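 note: plate controls were vehicle with enzyme for no effect and no enzyme for full effect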
HSF-1 act: increases HSF-1 driven luciferase reporter signal; NIH3T3-HGL HSF-1 luciferase reporter, MG132, 8 h; 100% = twice DMSO control signal; 300,000 compounds, 1.7% hits; activation, % at 9 µM;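 active = mean replicate activation of at least 50% with a set share of replicates each reaching 50%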;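 note: 0% = median of the neutral control wells and 100% = twice that signal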
NPR2 activator: GC-B (human) receptor activation | HEK293-GC-B cells, CNP EC30, cGMP TR-FRET; 0% at EC30 CNP, 100% saturating CNP | AID 1920062 | 370,000 compounds, 0.11% hits | activation, % at 10 µM | P20594;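 active = activation at 10 µM reaching about 35% in either raw or pattern-adjusted values, limit read from the data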
GC-A act: GC-A (human) enzyme activation | HEK293 GC-A cells, cGMP TR-FRET, EC30 ANP; 0% at EC30 ANP, 100% saturating ANP | activation, % at 10 µM | P16066 | AID 1671463 | 370,000 compounds, 0.14% hits; in the data active = activation above about 40%
HSF1 inh: HSF1 inhibition. NIH3T3-HGL HSE-luciferase, MG132-induced, luminescence 8 h; active compounds read low. activity change, negative = inhibition, % at 7.5 µM (by protocol). 300,000 compounds, 0.77% hits. AID 2098;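 active = more than half of replicate wells show activity change below -50%, luminescence cut by over half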;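 note: luciferase reports HSF-1 transcriptional activity via heat shock element; 0% = median of DMSO wells and -100% = zero luminescence signal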
aDG glyco act: alpha-DG glycosylation activation | activation, % at 10 µM | 360,000 compounds, 0.22% hits | Pro5-aDG cells, alpha-DG glycosylation AlphaScreen (IIH6); 0% Pro5, 100% B10-LARGE cell signal;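 active = activation of at least 8% versus controls, or a plate z-score of at least 8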;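 note: Pro5 are CHO cells carrying HIG-tagged alpha-DG that lacks glycosylation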
An asterisk follows results filed as active; . = no result shown.

SMILES | Dyrk1A ADPGlo | HSF-1 act | NPR2 activator | GC-A act | HSF1 inh | aDG glyco act
Nc1nn(-c2cccc(F)n2)cc1-c1ccc(Cl)cc1 | -6 | 85* | 3 | 1 | 32 | 0
Cc1ccc(-c2nc(-c3ccccc3)no2)c(Cl)c1 | 3 | -77 | -9 | 1 | -72* | 0
O=C(COC(=O)C1CC(=O)N(Cc2ccccc2)C1)Nc1ccc2c(c1)OCO2 (stereo unspecified) | 3 | 11 | 1 | -1 | 3 | 0
O=C(c1cnn2c(C(F)(F)F)cc(-c3ccc4c(c3)OCO4)nc12)N1CCCCC1 | 1 | 3 | 49* | 44* | -2 | 0
COc1ccc(OC)c(-n2cnc3cc(C(=O)O)ccc32)c1 | -2 | 3 | 3 | 2 | 3 | 1
O=C(CN(c1ccc(F)cc1)S(=O)(=O)c1ccc2c(c1)OCCO2)NCc1cccnc1 | 3 | 1 | -4 | -1 | -4 | 0
CC1CN(C(=O)c2cc(S(=O)(=O)N(C)c3ccc(F)cc3)ccc2Cl)CC(C)O1 (stereo unspecified) | -9 | -76 | -3 | -1 | -71* | 0
COc1ccc(CNc2nc3c(c(=O)[nH]c(=O)n3C)n2Cc2ccccc2C)cc1 | 0 | -79 | -6 | 1 | -69* | 0
O=C(Oc1ccc2c(c1)OCO2)c1cc2c(s1)CCC2 | 4 | 81* | 4 | -22 | 33 | 0
O=C(COC(=O)CC1c2ccccc2CCN1S(=O)(=O)c1ccccc1)Nc1ccccc1 (stereo unspecified) | -10 | 58* | 0 | -4 | 18 | 0
Cc1cc(C(=O)NCCC2=CCCCC2)ccc1[N+](=O)[O-] | 12 | 58* | -1 | -7 | 39 | 0
CCCN(CCC)S(=O)(=O)c1ccc(NC(=O)c2cc(C(=O)OC)cc([N+](=O)[O-])c2)cc1 | -2 | -71 | 4 | 0 | -61* | 1
CC(C)Cc1ccc(-c2cc3nc(NCC4CC4)ccn3n2)cc1 | . | . | -4 | -2 | . | 1
CN(CCc1ccccc1)C(=O)c1cc(COc2cccc(C(F)(F)F)c2)on1 | . | 186* | -1 | -4 | 107 | 0
C[C@@H](C(=O)Nc1ccc2c(c1)OCO2)n1c(=O)[nH]c2ccccc2c1=O | 2 | 1 | 2 | -2 | -2 | 0
Cn1c(=O)c2c(nc(Sc3ncnn3CC(=O)N3CCOCC3)n2C)n(C)c1=O | -4 | -91 | -1 | 6 | -88* | 0
CCCOc1ccc(C(=O)Nc2ccccc2[N+](=O)[O-])cc1 | 0 | 59* | -9 | -4 | 35 | 2
N#Cc1ccc(-c2cccnc2)nc1SCc1ccc(Cl)c(Cl)c1 | -5 | 25 | 11 | 10 | 15 | 0
COc1ccc(CNC(=O)CN(c2ccc(C(C)=O)cc2)S(=O)(=O)c2ccc(C)cc2)cc1OC | . | . | -1 | -2 | . | 0
Cc1sc2ncnc(OCC(=O)NC(C)C(C)C)c2c1C (stereo unspecified) | 1 | 1 | 6 | 1 | 1 | 0
CC(C)(C)NC(=O)CSc1nc2ccc(NC(=O)CSc3nnnn3Cc3ccccc3)cc2s1 | -6 | 19 | 1 | -1 | 10 | 5.7*
CCOC(=O)c1cnc(-n2cc(C)cn2)nc1NCc1ccc2c(c1)OCO2 | -12 | 1 | 45* | 34 | 2 | 2
Cc1ccc(-c2noc(-c3ccccc3C(=O)NCc3ccco3)n2)cc1 | 6 | 10 | -2 | 3 | 7 | 0
O=C(COC(=O)CNC(=O)c1ccc(Cl)c([N+](=O)[O-])c1)NNC(=O)c1cccs1 | 5 | 10 | -5 | 0 | -5 | 0
Cc1ccc(S(=O)(=O)N(C)c2ccccc2C(=O)NC2CCCC2)cc1 | -1 | -76 | 0 | -1 | -72* | 0
SMILES | Dyrk1A ADPGlo | HSF-1 act | NPR2 activator | GC-A act | HSF1 inh | aDG glyco act
CC(C)CN1CCN=C1Nc1ccccc1 | -4 | -6 | -1 | 0 | -7 | 0
Cc1ccc(Cc2c(-c3ccco3)nc3c(C)cc(Br)cn23)cc1 | . | . | 50* | 49* | . | 0
Brc1ccccc1-c1nnc(SCc2nc3ccccc3s2)o1 | 0 | 54* | -5 | 4 | 11 | 0
O=c1ccc2ccc(OCc3ccccc3)cc2o1 | 0 | 59* | 0 | 3 | 14 | 0
O=c1cc(-c2c(F)c(F)c(F)c(F)c2F)oc2ccccc12 | -8 | -10 | . | . | 0 | 1
CCN(CC)CCSc1nc2c([nH]1)c(=S)n(C)c(=O)n2C | . | . | 2 | 2 | . | 1
COC(=O)c1ccc2c(c1)C(C)(C)C(/C=C/c1ccc(O)cc1)=[N+]2C | 6 | 85* | -4 | -5 | 80 | 0
COc1ccc(NC(=O)COC(=O)c2cc3c(s2)CCC3)cc1 | -4 | . | . | . | . | 9.7*
CCOC(=O)COc1ccccc1/C=C\[N+](=O)[O-] | -5 | -66 | . | . | -61* | 0
Cc1ccc(C2=NN(C(=O)CCC(=O)O)C(c3cccs3)C2)cc1 (stereo unspecified) | -2 | -6 | -11 | 2 | 7 | 0
COc1ccc(NC(=O)OC(C)C)cc1 | 5 | 20 | 3 | -3 | 17 | 0
Cc1ccc(Cn2cccc(-c3nc4ccccc4s3)c2=O)cc1 | -4 | 106* | 5 | 11 | 53 | 1
COc1ccc(Nc2c(-c3ccc(C)cc3)nc3cnccn23)cc1 | 2 | -12 | 48* | 46* | 8 | 0
CCOc1ccccc1NC(=O)NCCN1CCCCC1 | . | 6 | 4 | 1 | 1 | 0
COc1ccccc1NC(=S)Nc1cccc2cnccc12 | 37 | 4 | -3 | -1 | 4 | 0
O=C(CSc1nc2[nH]ncc2c(=O)[nH]1)Nc1cccc([N+](=O)[O-])c1 | -5 | -8 | 0 | -2 | -8 | 0
Cc1cccn2c(=O)c(/C=C(\C#N)C(=O)NC3CCS(=O)(=O)C3)c(Oc3ccccc3Cl)nc12 (stereo unspecified) | 8 | 31 | -1 | 8 | 11 | 0
CCC(C)[C@H](NC(=O)NCc1cccc(OC)c1)C(=O)O (stereo partly specified) | 1 | -86 | 2 | 2 | -83* | 0
O=S(=O)(Nc1nc2ccccc2nc1Cl)c1ccc(Cl)cc1 | -6 | 3 | 5 | 3 | 1 | 0
CC1(C)Cc2c(sc(NC(=O)c3ccc(C(=O)c4ccccc4)cc3)c2C(N)=O)C(C)(C)N1 | 2 | 4 | -10 | -7 | -3 | 0
COC(=O)c1c(NC(NC(=O)C(C)(C)C)C(Cl)(Cl)Cl)sc2c1CCC2 (stereo unspecified) | -1 | 13 | -8 | -12 | 20 | 0
COc1ccc(-n2c(=O)[nH]cc(C(=O)Nc3ccccc3)c2=O)cc1 | 7 | 0 | -10 | 13 | -4 | 0
